Source: PubChem
Cycloheximide cs = affects cycloheximide protein synthesis inhibition readout, counter-screen; cell reporter, cycloheximide protein synthesis inhibition counterscreen; max response, %; 12% of 300,000 active; AID 2314; in the data active means max response mostly above about 13%, no sharp cut-off; inactive means mostly below about 14%; further: read at 38.3 µM for the half of the compounds with a filed dose; 0% is about no effect
Shiga toxin inh = blocks Shiga toxin action in Vero cells; Vero cells, Shiga toxin protein synthesis inhibition reporter; inhibition, % at 38.7 µM; 9.2% of 290,000 active; AID 2315; in the data active means inhibition mostly above about 28%, no sharp cut-off; inactive means mostly below about 43%; further: 0% is about no effect
FMDV antiviral = blocks foot and mouth disease virus | 1.2% of 410,000 active | Potency, µM (titrated, usually from 57.9 µM), without a hit: at the highest dose activity change, negative = inhibition, usual class: inhibitors | FMDV antiviral cell-based qHTS; calls by dose curve; tested in HEK293T cells; further: read-out not given here; potency means the concentration at half of the fitted maximal effect; on the % scale 0 is the no-effect control and ±100 the full control effect; nearly all actives have a fitted effect of over 45% in size
Sm TGR inh = blocks Schistosoma mansoni thioredoxin glutathione reductase. Q962Y6. purified TGR, DTNB reduction, TNB absorbance 405 nm. Potency, µM (top dose mostly 114 µM), without a hit: at the top dose activity change, negative = inhibition, actives largely listed as inhibitors. 3% of 360,000 active; active means well fitted inhibition curve with a large enough effect; inconclusive means small, poorly fitted or top-dose-only effect; inactive means no such curve, though single readings can be large or run the other way; further: potency means the concentration at half of the fitted maximal effect; on the % scale 0 is the no-effect control and ±100 the full control effect; nearly all actives have a fitted effect of over 60% in size
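Kinetic colorimetric format: TGR-catalysed, NADPH-driven DTNB reduction monitored via TNB absorbance. Enzyme dispensed at 20 nM; compound exposure 15 min at room temperature before reaction start.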
Active calls of the source: *; i = inactive; u = inconclusive; x = no result given; + = active, no number; [ ] = remark or other dose. An excerpt weighted towards active compounds, which were near 12% of everything screened.

SMILES | Cycloheximide cs | Shiga toxin inh | FMDV antiviral | Sm TGR inh
Cc1ccc(-n2nc3c(N4CCCC(C(=O)NCc5ccccc5C)C4)nnc(C)c3c2C)cc1 (configuration not stated) | x | x | 11.1% | 5.5%
O=C1C(=Cc2cccs2)C(=O)c2ccccc21 | 45.9* | 27.5 | 7.6% | -11.6%
N#C/C(C(=O)N1CCCCC1)=C1/N=C(NC(=O)c2ccc(F)cc2)c2ccccc21 | 1.0 | -1.5 | 3.7% | 3.4%
CCOC(=O)c1c(N)sc(N)c1C(=O)OCC | -0.4 | -6.7 | 31.6µM* | 3.4%
O=C(COc1ccc(Br)cc1)c1ccc2c(c1)CCCC2 | -2.6 | -4.6 | -21.8% | 44.6%
O=C(Cc1ccc(Cl)cc1)Nc1ccc(-c2nnc(-c3ccco3)o2)cc1 | -1.9 | 14.8 | u | 0.0%
CCOc1ccc(-c2c(C)nn3c(C)c(C(=O)NCCc4ccc(C)cc4)cnc23)cc1OCC | x | x | u | 4.1%
O=C(NCC(c1ccco1)S(=O)(=O)c1cccs1)c1ccccc1 (configuration not stated) | x | x | 15.0% | 0.316µM*
Cc1c(Cl)cccc1N1C(N)=C(C#N)C(c2cc(CN3CCOCC3)cs2)C2=C1CCCC2=O (configuration not stated) | x | x | 3.2% | 0.2%
O=C(Cc1ccccc1)Nc1ccc(-c2nnc(-c3ccco3)o2)cc1 | 17.1* | 13.2 | 24.1% | -0.7%
Cc1ccc(SCc2cc(=O)n(C)[nH]2)cc1 | 7.9 | 55.2* | 13.8% | 9.1%
O=C(COc1ccccc1F)Nc1ccc(OCc2cc(=O)n3ccccc3n2)cc1 | x | x | 15.9% | 0.0%
CNC(C)Cc1ccccc1Sc1ccc(O)cc1 (configuration not stated) | -0.7 | -14.7 | 0.0% | 1.0%
Cc1ccc(C2CC(=O)Nc3c2c(C)nn3-c2nc(C)cc(C)n2)c(C)c1 (configuration not stated) | x | x | 0.0% | -1.5%
COC(=O)CCn1nnc(-c2ccc(C)cc2)n1 | 31.8* | 59.7* | 48.6% | -13.3%
CCCC(=O)Nc1cccc(-c2nc3ncccc3o2)c1 | x | x | 6.6% | -1.1%
O=C(Nc1ccc2c(c1)nc1n2CCSC1)c1ccccc1 | 40.3* | 43.4* | -9.4% | -8.1%
O=C(COc1cc(F)ccc1[N+](=O)[O-])Nc1ccc(N2CCOCC2)cc1 | 8.6 | -1.3 | -5.8% | 44.7µM*
CCOC(=O)N1CCN(C(=O)c2noc3c2COc2ccccc2-3)CC1 | 19.6* | 20.1 | -3.8% | -23.2%
O=c1cnc2cnc(Nc3ccccc3)nc2n1C1CC1 | x | x | 5.7% | x
COC(=O)c1c(-n2c(C)cc(C=O)c2C)sc2c1CCCC2 | 16.4 | 95.7 | x | -1.4%
COc1ccc(CN2CCOc3c(O)cc(-c4cc(C)c5ccc(F)cc5n4)cc3C2)c(O)c1 | x | x | -23.1% | x
COc1ccc(NC(=O)CSc2ccc(-c3cccnc3)nn2)c(OC)c1 | 6.0 | 8.9 | -9.4% | -22.4%
CCOc1ccc(CN2CCNC(=O)C2CC(=O)O)cc1 (configuration not stated) | -3.2 | -8.2 | -0.3% | -2.6%
CCOc1ccc(NC(=O)CN2C(=O)C3(SCC(=O)N3c3ccc(F)cc3)c3ccccc32)cc1 (configuration not stated) | x | x | 0.0% | 8.0%
SMILES | Cycloheximide cs | Shiga toxin inh | FMDV antiviral | Sm TGR inh
CCOC(=O)NCc1ccc(CNC(=O)OCC)cc1 | -2.3 | -9.4 | -6.3% | 7.0%
COc1cc(/C=N/Nc2ccnc(=O)[nH]2)ccc1O | 32.1* | 66.7 | 4.1% | 1.0%
CCCOc1ccc(-c2cn3ccccc3n2)cc1[N+](=O)[O-] | 134.3* | + | 27.6% | -3.0%
N/C(=N\OC(=O)c1cccnc1)c1ccc(Cl)cc1Cl | 22.1* | 44.2* | 21.1% | -1.3%
COc1ccccc1NC(=O)CC1SC(=N)N(c2ccccc2)C1=O (configuration not stated) | -4.6 | -3.8 | -26.7% | x
Cc1ccc(Cl)cc1N1CCN(C(=O)c2ccc(C)c(-n3c(C)nc4cccnc43)c2)CC1 | x | x | u | -11.0%
Cc1csc(SCC(=O)Nc2nncs2)n1 | -3.6 | 13.1 | 25.8% | -4.8%
O=C(O)/C=C/C(=O)NNC(=O)c1ccc(Cl)cc1Cl | 27.0* | 58.4* | -13.3% | 11.6%
CC(/C=C(\C)Nc1ccccc1)=Nc1ccccc1 | 25.7* | 22.8 | -10.1% | -3.5%
Cc1cccc(OCC(=O)N/N=C/c2sc(=O)n(Cc3cccc(C(=O)O)c3)c2Cl)c1 | -1.7 | -7.4 | -17.1% | 25.1µM*
O=C1/C(=C\c2ccc3c(c2)OCO3)CCC/C1=C/c1ccc2c(c1)OCO2 | 7.3 | 49.6 | 3.0% | 1.6%
N#CC(=C(/N)Sc1ccccc1N)/C(C#N)=C(\N)Sc1ccccc1N | x | x | -1.0% | x
COC(=O)c1cc(OC)c(OC)cc1NC(=S)NC(=O)c1ccco1 | 6.9 | 5.5 | u | 11.2µM*
CCS(=O)(=O)N1Cc2ccccc2CC1C(=O)Nc1ncc(C)s1 (configuration not stated) | 40.5* | 107.7* | 68.9% | 0.9%
COc1ccc(-c2nc(CS(=O)CC(=O)NC(C)CCc3ccccc3)c(C)o2)cc1OC (configuration not stated) | -4.3 | -7.8 | -21.9% | 31.6µM*
Cc1cc2n(n1)C(c1ccc(N(C)C)cc1)Nc1ccccc1-2 (configuration not stated) | 47.5* | 48.1* | -28.2% | -23.2%
O=C(CSc1nc2ccccc2[nH]1)N=Nc1c(O)[nH]c2ccccc12 | 16.7* | 0.0 | 13.0% | -24.2%
CCOc1ccc(C2=NC(c3ccncc3)=Nc3ccc(C)cc3N2)cc1OCC | x | x | -27.5% | 6.8%
CCCC(=O)NC1CCCc2c1cnn2-c1ccc(C)c(C)c1 (configuration not stated) | 20.3* | 27.4 | 16.9% | -4.5%
O=C(O)c1c2c(nc3ccccc13)-c1ccccc1CC2 | 8.1 | 12.2 | 12.7% | -4.4%
Cc1nc2ccc(NC(=O)c3ccccc3)cc2s1 | 29.5* | 108.4* | 55.1% | x
Cc1cc2oc(=O)cc(-c3ccccc3)c2c(C)c1-c1ccoc1 | 2.1 | i | x | x
Cc1cc(C(=O)N/N=C2\CCCc3ccccc32)c(C)o1 | 26.3* | 50.5 | -25.6% | -7.2%
Cc1cc(C)c(S(=O)(=O)Nc2cc(SCC(=O)O)c(O)c3ccccc23)cc1C | 6.2 | 31.1 | -3.7% | 8.91µM*
COc1cc(OC)cc(C(=O)Nc2ccc(S(=O)(=O)N3CCCCC3c3cccnc3)cc2)c1 (configuration not stated) | x | x | u | 7.7%
SMILES | Cycloheximide cs | Shiga toxin inh | FMDV antiviral | Sm TGR inh
O=C(O)c1cc(Nc2cc(Cl)c3nonc3c2[N+](=O)[O-])ccc1O | 2.5 | -3.1 | -19.4% | 0.1µM*
CC(C)=CCC/C(C)=C/CC/C(C)=C/CC/C(C)=C/C(=O)O | 1.2 | 11.7 | x | x
CCN1C(=O)/C(=C/c2ccc(N3CCCC3)cc2)NC1=S | 65.7* | 24.1 | -24.5% | -21.6%
Cc1cccnc1NC(=O)c1cccc(S(=O)(=O)N2CCCc3ccccc32)c1 | 26.3* | 18.9 | -24.8% | 2.2%
CCOC(=O)C1=C(C)OC(N)=C(C#N)C1c1cc2cc(C)ccc2nc1N1CCCCC1 (configuration not stated) | 14.6 | 45.5* | 12.8% | 3.55µM*
CCOC(=O)c1cc(S(=O)(=O)Nc2ccc(C)cc2Cl)[nH]n1 | x | x | -8.6% | 2.1%
C/C(=N\NC(=S)Nc1cccc(C)c1)c1cc2ccccc2o1 | 1.1 | 3.5 | 2.7% | 5.8%
O=C(Nc1scc(-c2ccccc2)c1C(=O)O)c1ccccc1Cl | 10.3 | -6.8 | 20.9% | -5.9%
CCOc1ccc2nc(N3CCOCC3)nc(C)c2c1 | 53.0* | 99.3* | 30.4% | -0.5%
CCN(C(=O)c1nn(C)c2c1CSc1ccccc1-2)c1cccc(C)c1 | x | x | -10.0% | 9.1%
